The campaign covered roughly 13,000 compounds. About 3,200 (25%) showed an effect of 50% or more. Some of the results follow.
The molecules below were run on P. falciparum stage V gametocytes. Details: 48 h, 5 µM; inhibitor.
Design: BacTiter-Glo ATP luminescence viability of purified stage V gametocytes in 384-well plates, per cent inhibition versus DMSO

| SMILES | % Inhibition [%] |
| --- | --- |
| O=C(Nc1ccc(Cl)cc1C(=O)Nc1ccncc1)c1ccc(Cl)cc1Cl [TCMDC-125853] | 59.79 |
| Cc1cc(N(C)C)nc(Nc2ccc(NC(=O)c3ccc(Br)o3)cc2)n1 [TCMDC-124972] | -1.025 |
| CC12CCC(=O)N1C(C(=O)Nc1cccc(C(=O)Nc3cccc(C(F)(F)F)c3)c1)CS2 (stereo not shown) [TCMDC-125019] | 77 |
| CCc1ccc(S(=O)(=O)Nc2ccc(CCN(C)C3CCN(C)CC3)cc2)cc1 [TCMDC-134082] | 40.08 |
| COc1ccc(CNc2nc(NCCc3ccccc3)c3cc(OC)c(OC)cc3n2)cc1OC [TCMDC-132019] | 85.76 |
| CN1CCCC1CNS(=O)(=O)c1ccc(C(=O)NCC2CC2)cc1 (stereo not drawn) [TCMDC-133683] | 0.07982 |
| O=S(=O)(Nc1ccc(CCN2CCC(N3CCCCC3)CC2)cc1)c1cccc2cccnc12 [TCMDC-134081] | 43.01 |
| CCC[C@@H]([C@@H](CC1CCCCC1)C(=O)N[C@H](C(=O)Nc1nccs1)C(C)(C)SCCNC(=O)OCC)N(O)C=O [TCMDC-137778] | 36.34 |
| COc1ccc2nccc([C@@H](O)CN3CCC(NC(=O)C(c4cccs4)N4CCN(c5ccc(F)cc5)CC4)CC3)c2c1 (stereo partly drawn) [TCMDC-141100] | 25.13 |
| Clc1ncnc2ncn(Cc3cccc(Br)c3)c12 [TCMDC-137635] | 63.17 |
| COc1ccc2ncc(F)c(CCN3CCC(NCc4ccc5c(c4)CCO5)CC3)c2n1 [TCMDC-135491] | 11.83 |
| Cc1cc(-c2ccc(NC(=O)Nc3ccc4nccc(N5CCN(C)CC5)c4c3)cc2C)cc(C)n1 [TCMDC-139355] | 10.84 |
| O=C(/C=C/c1ccc(Cl)c(Cl)c1)NCCCCCN1CCC(c2[nH]nc(-c3ccccc3)c2Br)CC1 [TCMDC-139448] | -19.71 |
| CCCC(C)NC(=O)C(N)Cc1cccc(I)c1 (stereo not shown) [TCMDC-141272] | -22.86 |
| COc1cc(C=CC(=O)NC2CCC(CN3CCC(c4c[nH]c5ccccc45)CC3)CC2)cc(OC)c1 (stereo not shown) [TCMDC-139947] | 16.96 |
| CC1(C)CC(NC(=O)NC2CCN(Cc3ccccc3)CC2)CC(C)(CNC(=O)NC2CCN(Cc3ccccc3)CC2)C1 (stereo not shown) [TCMDC-139018] | 101.1 |
| CN1CCCN(Cc2cccc(-c3ccc(NC(=O)c4cccc(Cl)c4)cc3)c2)CC1 [TCMDC-132664] | 44.2 |
| CCC(CC(C)C(=O)O)=C(c1ccccc1)c1ccccc1 (stereo not shown) [TCMDC-131707] | -2.137 |
| Cc1[nH]c(C)c(-c2ccc(-c3cc(C(F)(F)F)cc(C(F)(F)F)c3)nc2)c(=O)c1Br [TCMDC-136015] | 76.88 |
| COc1ccc(NC(=O)c2ccc(Br)c(C)c2)cc1N1CCN(CCCc2c[nH]c3ccccc23)CC1 [TCMDC-139036] | 49.59 |
| C=C[C@]1(C)C[C@@H](OC(=O)c2cncn(COC)c2=O)[C@]2(C)[C@H](C)CC[C@]3(CCC(=O)[C@H]32)[C@@H](C)[C@@H]1O [TCMDC-141314] | 6.014 |
| Cc1cc(OCC2CCN(c3ncc(C(=O)NC4CC4)cc3Cl)CC2)ccc1F [TCMDC-134032] | 14.47 |

| SMILES | % Inhibition [%] |
| --- | --- |
| CC(C)c1ccc(NC(=O)NCCCC2CCCN(CCCCCNC(=O)/C=C/c3ccc(Cl)c(Cl)c3)C2)cc1 (stereo not shown) [TCMDC-139515] | 38.89 |
| CN(C(=O)c1cc2c(-c3cncnc3)cccc2[nH]1)c1ccccc1 [TCMDC-134637] | 36.22 |
| O=C(c1ccc(Cl)cc1)N1CCOC(CCN2CCC(c3ccccc3)CC2)(c2ccc(Cl)c(Cl)c2)C1 (stereo not drawn) [TCMDC-135351] | -32.03 |
| CCCc1ccc(C(=O)N2C(c3nccs3)C(C(N)=O)CC2(CC(C)C)C(=O)O)cc1 (stereo not shown) [TCMDC-138717] | -10.33 |
| CC1(C)N=C(N)N=C(N)N1OCCCCCOc1ccccc1 [TCMDC-131319] | -2.033 |
| CCc1ccc(C2CCN(CCCCNC(=O)c3ccc(NC(=O)c4ccc(Cl)cc4)cc3)CC2)c(OCCO)c1 [TCMDC-138703] | 131.2 |
| COC(=O)CCn1c(C2CCN(CC3CCC(NC(=O)/C=C/c4ccc(Cl)c(Cl)c4)CC3)CC2)nc2ccccc21 (stereo not drawn) [TCMDC-140309] | -7.996 |
| COCCCC1C(=O)OC2CCCC21 (stereo not drawn) [TCMDC-131981] | 9.495 |
| COc1ccc(CCNCCCCCCNCCc2ccc(Cl)c(Cl)c2)cc1OC [TCMDC-131275] | 106.4 |
| CCCCN(Cc1cc(Cl)c(OCC)c(OC)c1)c1ccc(C(O)(C(F)(F)F)C(F)(F)F)cc1 [TCMDC-135622] | 2.509 |
| Cc1cccn2c(=O)c3cc(C(=O)NCCc4ccccc4)c(=N)n(CCCOC(C)C)c3nc12 [TCMDC-125410] | 68.18 |
| COc1ccc(N2CCN(CCCCNC(=O)c3ccc(NC(=O)c4cc(C(F)(F)F)cc(C(F)(F)F)c4)cc3)CC2)c(OC)c1 [TCMDC-138227] | 7.888 |
| c1cc(CNc2ncc(-c3ccsc3)c(-c3nccs3)n2)ccn1 [TCMDC-125371] | 35.87 |
| CCCCC([C@@H](Cc1ccc2ccccc2c1)C(=O)N[C@H](C(=O)NC)C(C)(C)C)N(O)C=O (stereo partly shown) [TCMDC-140405] | 29.38 |
| CN(C)CCN1CCN(Cc2cccc(-c3csc(-c4nc5ccccc5[nH]4)c3)c2)CC1 [TCMDC-133793] | 29.26 |
| Nc1ncc(-c2ccccc2)cc1-c1cccc2ncccc12 [TCMDC-133415] | 19.97 |
| Fc1ccc2ncc(Cl)c(CCN3CCC(NCc4cc5c(cn4)OCCO5)CC3)c2c1 [TCMDC-133446] | 74.26 |
| CCCCC(=O)Nc1cc(=O)[nH]c2nc(-c3ccc(Cl)cc3)nn12 [TCMDC-125002] | 1.203 |
| Cc1cc(NC(=O)c2cccs2)ccc1OC1CCN(Cc2ccc(C#N)cc2)C1 (stereo not shown) [TCMDC-133960] | 27 |
| Cn1c(/C=C/C(=O)NC2CCC(CCN3CCc4ccc(C#N)cc4CC3)CC2)cc2ccccc21 (stereo not shown) [TCMDC-139683] | -68.7 |
| CCNc1cc(C(=O)N[C@@H](Cc2ccccc2)[C@H](O)CNCc2cccc(-n3ccnc3)c2)cc(N2CCCC2=O)c1 [TCMDC-141686] | 34.28 |
